PubChem BioAssay (NCI)
About 79,000 compounds went through this panel and 15% of them were active in at least one assay; those are over-represented in the sample as a whole. Activity calls are given as the source filed them. Cut-off read from the data, not from the text of the source: active = growth inhibition above about 70%; inactive = the rest.

What was measured:
[1] = NCI Yeast Anticancer Drug Screen. Data for the rad52 strain (AID 147);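 note: 0% = growth of vehicle-treated control cultures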; settings: S. cerevisiae rad52 mutant growth inhibition, active compounds read high
Procedure, shortened: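 Growth of repair-deficient yeast cells was compared between compound-treated and vehicle-treated cultures to give percent inhibition.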

[2] = NCI Yeast Anticancer Drug Screen. Data for the wt1 strain (AID 149);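 note: 0% = growth of vehicle-treated wt1 cultures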; settings: S. cerevisiae wt1 strain (SPY 50644) growth inhibition, active compounds read high
Procedure, shortened: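 Yeast wt1 strain exposed to compounds; growth inhibition measured relative to vehicle-treated controls.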

[3] = NCI Yeast Anticancer Drug Screen. Data for the rad50EPP+ strain (AID 151);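 note: 0% = growth of vehicle-treated control cultures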; settings: S. cerevisiae rad50 mutant strain, active compounds read high
Procedure, shortened: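 Measured: growth inhibition of rad50EPP+ yeast. Reference: vehicle-treated controls. Screen uses strains with defined genetic alterations in DNA damage repair or cell cycle control.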

[4] = NCI Yeast Anticancer Drug Screen. Data for the mgt1 strain (AID 153); settings: S. cerevisiae mgt1 mutant growth inhibition, active compounds read high
Procedure, shortened: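 Compounds were applied to mgt1 mutant yeast, and growth was then compared against vehicle-treated control cultures to give percent inhibition.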

[5] = NCI Yeast Anticancer Drug Screen. Data for the rad50 strain (AID 155);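 note: 0% = growth of vehicle-only cultures of the same strain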; settings: S. cerevisiae rad50 strain growth inhibition, active compounds read high
Procedure, shortened: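 Yeast carrying a defined DNA repair defect were exposed to test compounds, and growth was compared with vehicle-treated controls to give percent inhibition.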

[6] = NCI Yeast Anticancer Drug Screen. Data for the mec2-1 strain (AID 157); settings: S. cerevisiae mec2-1 strain, active compounds read high
Procedure, shortened: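 Compounds were applied to mec2-1 yeast cells. Their growth was then compared with that of vehicle-treated cultures to give growth inhibition.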

[7] = NCI Yeast Anticancer Drug Screen. Data for the rad14 strain (AID 159);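 note: 0% = growth of vehicle-treated control cultures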; settings: S. cerevisiae rad14 strain growth inhibition, active compounds read high
Procedure, shortened: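 Yeast cells carrying a defined DNA-repair defect were exposed to compounds, and growth inhibition was calculated relative to vehicle-treated control cultures.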

[8] = NCI Yeast Anticancer Drug Screen. Data for the CLN2oe strain (AID 163);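 note: 0% = growth of vehicle-only control cultures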; settings: S. cerevisiae CLN2oe strain, active compounds read high
Procedure, shortened: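 Cells of an engineered yeast line with disturbed cell-cycle regulation are treated with compound. Inhibition of growth is then calculated relative to the vehicle-treated reference.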

[9] = NCI Yeast Anticancer Drug Screen. Data for the cln2 rad14 strain (AID 165);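 note: 0% = growth equal to vehicle treated cultures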; settings: S. cerevisiae cln2 rad14 strain, active compounds read high
Procedure, shortened: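 Strain: cln2 rad14 yeast, altered in cell cycle control and DNA damage repair. Read-out: growth inhibition vs vehicle.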

[10] = NCI Yeast Anticancer Drug Screen. Data for the bub3 strain (AID 167); settings: S. cerevisiae bub3 mutant strain, active compounds read high
Procedure, shortened: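 Compounds were applied to a genetically altered yeast strain carrying a cell-cycle control defect. Growth inhibition was scored against vehicle-treated controls.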

[11] = NCI Yeast Anticancer Drug Screen. Data for the wt2 strain (AID 169);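 note: 0% = growth of vehicle-treated yeast cultures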; settings: S. cerevisiae wt2 strain growth inhibition, active compounds read high
Procedure, shortened: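 Growth of compound-treated yeast is measured and expressed as inhibition relative to vehicle-only controls.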

[12] = NCI Yeast Anticancer Drug Screen. Data for the mlh1 strain (AID 171);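 note: 0% = growth of vehicle-treated control cultures of the same strain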; settings: S. cerevisiae mlh1 strain growth inhibition, active compounds read high
Procedure, shortened: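 Test agents were incubated with yeast bearing a defined DNA damage repair or cell cycle control alteration; values are growth inhibition normalised to vehicle-treated cultures.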

[13] = NCI Yeast Anticancer Drug Screen. Data for the mlh1 rad18 strain (AID 175); settings: S. cerevisiae mlh1 rad18 strain growth inhibition, active compounds read high
Procedure, shortened: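 A repair-deficient yeast strain is exposed to test compound, and growth is scored relative to vehicle-treated controls.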

[14] = NCI Yeast Anticancer Drug Screen. Data for the rad18 strain (AID 177); settings: S. cerevisiae rad18 mutant growth inhibition, active compounds read high
Procedure, shortened: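 DNA-repair-defective yeast; compound treatment; growth inhibition scored against vehicle.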

[15] = NCI Yeast Anticancer Drug Screen. Data for the sgs1 mgt1 strain (AID 161);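 note: 0% = growth of cultures given vehicle only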; settings: S. cerevisiae sgs1 mgt1 strain, active compounds read high
Procedure, shortened: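 Percent growth inhibition was derived by comparing compound-exposed mutant yeast with vehicle-exposed cultures. The strain carries alterations in DNA damage repair.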

[16] = NCI Yeast Anticancer Drug Screen. Data for the sgs1 strain (AID 173);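 note: 0% = growth of vehicle-only control cultures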; settings: S. cerevisiae sgs1 mutant, active compounds read high
Procedure, shortened: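 Strain with an altered DNA repair or cell cycle pathway exposed to compound. Growth then measured. Value = inhibition versus vehicle control.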

[17] = at 5.0 µM (retest, dose inferred, filed as 0.5)
[18] = at 50.0 µM (retest, dose inferred, filed as 5.0)

Measured: growth inhibition

c1ccc2c(c1)NC(NC1Nc3ccccc3N1)N2
active: [10]; [18] 70% | [13]; [18] 81%
inactive: [1]; at 1.2 µM 0% | [1]; at 3.7 µM 4% | [1]; at 11.0 µM 6% | [1]; at 33.0 µM 19% | [1]; at 100.0 µM 31% | [2]; at 1.2 µM 0% | [2]; at 3.7 µM 5% | [2]; at 11.0 µM 4% | [2]; at 33.0 µM 9% | [2]; at 100.0 µM 19% | [3]; at 1.2 µM 9% | [3]; at 3.7 µM 23% | [3]; at 11.0 µM 34% | [3]; at 33.0 µM 38% | [3]; at 100.0 µM 48% | [4]; at 1.2 µM -4% | [4]; at 3.7 µM -7% | [4]; at 11.0 µM -4% | [4]; at 33.0 µM 0% | [4]; at 100.0 µM 10% | [5]; at 1.2 µM 1% | [5]; at 3.7 µM 5% | [5]; [17] 9% | [5]; at 11.0 µM 8% | [5]; at 33.0 µM 23% | [5]; [18] 67% | [5]; at 50.0 µM 41.5% | [5]; at 100.0 µM 40% | [6]; at 1.2 µM 5% | [6]; at 3.7 µM 7% | [6]; [17] -3% | [6]; at 11.0 µM 10% | [6]; at 33.0 µM 16% | [6]; [18] 16% | [6]; at 50.0 µM 9.05% | [6]; at 100.0 µM 20% | [7]; at 1.2 µM -4% | [7]; at 3.7 µM -1% | [7]; at 11.0 µM 3% | [7]; at 33.0 µM 12% | [7]; at 100.0 µM 26% | [8]; at 1.2 µM -6% | [8]; at 3.7 µM -17% | [8]; at 11.0 µM -9% | [8]; at 33.0 µM -7% | [8]; at 100.0 µM 8% | [9]; [17] 13% | [9]; [18] 32% | [9]; at 50.0 µM -21.1% | [10]; at 1.2 µM -2% | [10]; at 3.7 µM -4% | [10]; [17] 19% | [10]; at 11.0 µM -2% | [10]; at 33.0 µM -2% | [10]; at 50.0 µM 10.8% | [10]; at 100.0 µM -10% | [11]; at 1.2 µM 0% | [11]; at 3.7 µM 0% | [11]; at 11.0 µM 0% | [11]; at 33.0 µM 8% | [11]; at 100.0 µM 19% | [12]; at 1.2 µM 3% | [12]; at 3.7 µM 1% | [12]; at 11.0 µM 4% | [12]; at 33.0 µM 10% | [12]; at 100.0 µM 14% | [13]; [17] 25% | [13]; at 50.0 µM 27.6% | [14]; at 1.2 µM 3% | [14]; at 3.7 µM 10% | [14]; at 11.0 µM 29% | [14]; at 33.0 µM 49% | [14]; at 100.0 µM 64%

CC(O)C(O)C(O)C(/C=N\Nc1ccccc1)=N/Nc1ccccc1 (stereo not given)
active: [1]; at 100.0 µM 98% | [2]; at 100.0 µM 96% | [4]; at 100.0 µM 99% | [6]; at 100.0 µM 98% | [7]; at 100.0 µM 99% | [15]; at 50.0 µM 95.5% | [11]; at 100.0 µM 99% | [12]; at 100.0 µM 98% | [16]; at 100.0 µM 98% | [13]; at 50.0 µM 98.9% | [14]; at 33.0 µM 95% | [14]; at 100.0 µM 99%
inactive: [1]; at 1.2 µM 5% | [1]; at 3.7 µM 10% | [1]; at 11.0 µM 12% | [1]; at 33.0 µM 69% | [2]; at 1.2 µM 4% | [2]; at 3.7 µM 9% | [2]; at 11.0 µM 13% | [2]; at 33.0 µM 8% | [3]; at 1.2 µM 14% | [3]; at 3.7 µM 26% | [3]; at 11.0 µM 39% | [3]; at 33.0 µM 50% | [3]; at 100.0 µM 50% | [4]; at 1.2 µM 6% | [4]; at 3.7 µM 9% | [4]; at 11.0 µM 10% | [4]; at 33.0 µM 47% | [6]; at 1.2 µM -4% | [6]; at 3.7 µM 1% | [6]; [17] -5% | [6]; at 11.0 µM 11% | [6]; at 33.0 µM 46% | [6]; [18] 51% | [6]; at 50.0 µM 58.3% | [7]; at 1.2 µM -2% | [7]; at 3.7 µM -1% | [7]; at 11.0 µM 4% | [7]; at 33.0 µM 21% | [15]; [17] 3% | [15]; [18] 56% | [8]; at 1.2 µM -7% | [8]; at 3.7 µM -4% | [8]; at 11.0 µM -5% | [8]; at 33.0 µM 18% | [8]; at 100.0 µM 28% | [9]; [17] 1% | [9]; [18] 49% | [9]; at 50.0 µM 8.25% | [10]; at 1.2 µM -3% | [10]; at 3.7 µM -3% | [10]; [17] -7% | [10]; at 11.0 µM 19% | [10]; at 33.0 µM 24% | [10]; [18] 43% | [10]; at 50.0 µM 69.1% | [10]; at 100.0 µM 30% | [11]; at 1.2 µM 2% | [11]; at 3.7 µM 8% | [11]; at 11.0 µM 10% | [11]; at 33.0 µM 38% | [12]; at 1.2 µM 3% | [12]; at 3.7 µM 4% | [12]; at 11.0 µM 6% | [12]; at 33.0 µM 68% | [16]; at 1.2 µM 1% | [16]; at 3.7 µM 10% | [16]; at 11.0 µM 11% | [16]; at 33.0 µM 68% | [13]; [17] 7% | [13]; [18] 65% | [14]; at 1.2 µM 5% | [14]; at 3.7 µM 9% | [14]; at 11.0 µM 9%

c1ccc2c(c1)sc1nc3ccncc3nc12
active: [1]; at 100.0 µM 92% | [3]; at 33.0 µM 85% | [3]; at 100.0 µM 89% | [5]; at 1.2 µM 79% | [5]; at 33.0 µM 76% | [5]; [18] 87% | [5]; at 50.0 µM 90% | [5]; at 100.0 µM 87%
inactive: [1]; at 1.2 µM 5% | [1]; at 3.7 µM 16% | [1]; at 11.0 µM 38% | [1]; at 33.0 µM 61% | [2]; at 1.2 µM 0% | [2]; at 3.7 µM 13% | [2]; at 11.0 µM 21% | [2]; at 33.0 µM 20% | [2]; at 100.0 µM 29% | [3]; at 1.2 µM 23% | [3]; at 3.7 µM 52% | [3]; at 11.0 µM 55% | [4]; at 1.2 µM 2% | [4]; at 3.7 µM -2% | [4]; at 11.0 µM -1% | [4]; at 33.0 µM -1% | [4]; at 100.0 µM 2% | [5]; at 3.7 µM 35% | [5]; [17] -55% | [5]; at 11.0 µM 61% | [15]; [17] -61% | [15]; [18] -16%
